# Test system: RARg:RXRa (NR concentration 270 nM, RXRa partner concentration 90 nM)
# Test: PBM binding z-score (relative to random genomic background probes); higher = stronger binding; sequences stand for … in GC…GCGATTGACAGCGTAGAATGAAGG
# Procedure, shortened: (§1)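 Regression normalization was applied to scanned fluorescence from custom Agilent 4×180K protein-binding microarrays. Before scanning, arrays were incubated 1 h with ligand-free nuclear receptor dimers, and binding was detected with antibodies against each partner (one per run). Binding z-scores use the random background probes as reference.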
row,Sequence,PBM binding z-score
1,GCTATTACTTGAAAGGGCAACCGAATGATTCTCG,1.27
2,TGTCAAAGTTCAGAGGTAACGTAAGTATCCACAC,4.64
3,TGGAGTAGGTTAGGGGCATTCAGAATGGCGTCGA,0.847
4,CCTTACGGGTCACTCCAGTTTATAGCATCGGAGT,4.06
5,CCGTCTGGGGCAGAAAGGTTACCATACCATCCGG,1.36
6,CCTAGTTGGTCAGGAGGGCACACACCGGATATGA,1.52
7,TCTATTCGTTGATTAGGGCAACCGAAACAGCGGA,0.485
8,GCTGCTAGGTCCGGTTGGTCAGCTAACGGGTACG,-0.731
9,GGAACGAGGGCAAAGTGGATAGCATCTGTCGACG,1.54
10,GCTAGCAGGCCATTTGGGTCTCTCAATGACGGGC,-0.279
11,ATCGAAAGTTCGAAGGTGAGTATACCCACCCGAA,1.82
12,AGAATGAGGTTATTAAAATCAGGGAATTGCGGTC,0.827
13,ATCTCTAGGTAACAAGTTCAGTGGAAGAGAGGAC,1.22
14,GGAACGAGGGCAAAGTTGAAAGCATCTGTCGACG,2.59
15,TCTTTTAGATCAAAGGTTAAGAAAGCCGAAGCCT,1.81
16,AGAGCGAGGGCACGCTGAGTTGATAGCAGAGTAG,1.76
17,ACTCGGAGGACAAAGGTCTGAGCTACGCCAGTGA,0.869

# Test system: RARg homodimer (NR concentration 270 nM)
# Test: as above
# Procedure, shortened: as §1
row,Sequence,PBM binding z-score
1,CGAACTAGGGCATCCAGGACAGTGAATACATTGA,1.17
2,TCGAATAGGTTAGTCGGGGCATTCAGCCAACATA,0.436
3,TCTGGGAGGACACGAAAGGTCAGAGCTCGACATC,5.82
4,CCGAGTAGGTTATGGGGCATACAGGCAACGGTGA,0.725
5,CAGCCTAGGTCAGGGCCAGTTTAGGAGGAACGTT,3.48
6,TAGCCTAGGTCAAGGGCCAGTATACCACGCGAAC,4.75
7,ACTAGTTGGTCAGCTGAGGTCATACACAATTCGG,3.38
8,CGTCCAAGGTCAAGGTCAGTCAAAGAGACTCGAA,7.59
9,AGTCAAAGTTCGTCTAGGTAACGTAAGATATGCT,2.11
10,CGTTAAAGTTCAACTAAGGTAACGTAAAGCACGC,6.33
11,ACTTACGGGTCAACGAGGGTATAGCACGCGTATA,4.88
12,ATCTCTAAGTAAAGATAGTTCAGTGAATGCAAAT,0.889
13,GATACAGGGTCAGCTAGAGGCTAGAGTATGGAAA,4.56
14,CCAGACAGGTGAGAAGGGAACTCAGCCTCGATTA,0.115
15,CCTGCTAAGTCAATGGTCAGCTAAAGCAGCTCGC,-0.302
16,CTACCAAGGTGAACAAGGTCGCTGATTACTATTC,1.55
17,CCTGCTAGGTCATGATCAGCTAATCTACAGTATG,4.57
18,TCTAGCAGGACAGAGGGTCACTCAAGAGGTACGG,2.11
19,ACTAGCAGGCCAAGTTTGGTTCACTCAAACAAAG,0.218
20,ATCTCTAGCTAACAAGTTCAGTGAAAGAGAGGAC,0.987

row,Sequence,PBM binding z-score
1,TCTATCAGGCCAGAGGGTCACTCAAGAGGTACGG,2.44
2,GTACCAAGGTGCATAGGTCGTTGATGAGTAGGCG,0.407
3,GCTATTACTTGAAAGGGCAACCGAATGATTCTCG,1.27
4,TGTCAAAGTTCAGAGGTAACGTAAGTATCCACAC,4.84
5,TGGAGTAGGTTAGGGGCATTCAGAATGGCGTCGA,0.846
6,CCTTACGGGTCACTCCAGTTTATAGCATCGGAGT,4.22
7,CCGTCTGGGGCAGAAAGGTTACCATACCATCCGG,0.979
8,CCTAGTTGGTCAGGAGGGCACACACCGGATATGA,1.53
9,TCTATTCGTTGATTAGGGCAACCGAAACAGCGGA,0.548
10,GCTGCTAGGTCCGGTTGGTCAGCTAACGGGTACG,-0.757
11,GGAACGAGGGCAAAGTGGATAGCATCTGTCGACG,1.53
12,GCTAGCAGGCCATTTGGGTCTCTCAATGACGGGC,-0.301
13,ATCGAAAGTTCGAAGGTGAGTATACCCACCCGAA,1.51
14,AGAATGAGGTTATTAAAATCAGGGAATTGCGGTC,0.788
15,ATCTCTAGGTAACAAGTTCAGTGGAAGAGAGGAC,1.25
16,GGAACGAGGGCAAAGTTGAAAGCATCTGTCGACG,1.86
17,TCTTTTAGATCAAAGGTTAAGAAAGCCGAAGCCT,1.01
18,AGAGCGAGGGCACGCTGAGTTGATAGCAGAGTAG,1.96
19,ACTCGGAGGACAAAGGTCTGAGCTACGCCAGTGA,0.954

# Test system: RXRa DBDmut IVT, anti-RXR (DBD mutation: RXRa K156A/R161A, NR concentration 90 nM)
# Test: as above
# Procedure, shortened: as §1
row,Sequence,PBM binding z-score
1,CGAACTAGGGCATCCAGGACAGTGAATACATTGA,0.66
2,TCGAATAGGTTAGTCGGGGCATTCAGCCAACATA,0.913
3,TCTGGGAGGACACGAAAGGTCAGAGCTCGACATC,0.799
4,CCGAGTAGGTTATGGGGCATACAGGCAACGGTGA,-0.471
5,CAGCCTAGGTCAGGGCCAGTTTAGGAGGAACGTT,0.133
6,TAGCCTAGGTCAAGGGCCAGTATACCACGCGAAC,0.34
7,ACTAGTTGGTCAGCTGAGGTCATACACAATTCGG,1.89
8,CGTCCAAGGTCAAGGTCAGTCAAAGAGACTCGAA,4.09
9,AGTCAAAGTTCGTCTAGGTAACGTAAGATATGCT,3.25
10,CGTTAAAGTTCAACTAAGGTAACGTAAAGCACGC,4.8
11,ACTTACGGGTCAACGAGGGTATAGCACGCGTATA,2.4
12,ATCTCTAAGTAAAGATAGTTCAGTGAATGCAAAT,0.232
13,GATACAGGGTCAGCTAGAGGCTAGAGTATGGAAA,0.988
14,CCAGACAGGTGAGAAGGGAACTCAGCCTCGATTA,0.063
15,CCTGCTAAGTCAATGGTCAGCTAAAGCAGCTCGC,0.497
16,CTACCAAGGTGAACAAGGTCGCTGATTACTATTC,0.77
17,CCTGCTAGGTCATGATCAGCTAATCTACAGTATG,1.65
18,TCTAGCAGGACAGAGGGTCACTCAAGAGGTACGG,0.168
19,ACTAGCAGGCCAAGTTTGGTTCACTCAAACAAAG,0.0733
20,ATCTCTAGCTAACAAGTTCAGTGAAAGAGAGGAC,0.511

row,Sequence,PBM binding z-score
1,TCTATCAGGCCAGAGGGTCACTCAAGAGGTACGG,0.811
2,GTACCAAGGTGCATAGGTCGTTGATGAGTAGGCG,0.546
3,GCTATTACTTGAAAGGGCAACCGAATGATTCTCG,0.581
4,TGTCAAAGTTCAGAGGTAACGTAAGTATCCACAC,3.01
5,TGGAGTAGGTTAGGGGCATTCAGAATGGCGTCGA,-0.404
6,CCTTACGGGTCACTCCAGTTTATAGCATCGGAGT,1.78
7,CCGTCTGGGGCAGAAAGGTTACCATACCATCCGG,-0.795
8,CCTAGTTGGTCAGGAGGGCACACACCGGATATGA,-0.604
9,TCTATTCGTTGATTAGGGCAACCGAAACAGCGGA,0.758
10,GCTGCTAGGTCCGGTTGGTCAGCTAACGGGTACG,-0.46
11,GGAACGAGGGCAAAGTGGATAGCATCTGTCGACG,2.28
12,GCTAGCAGGCCATTTGGGTCTCTCAATGACGGGC,-0.264
13,ATCGAAAGTTCGAAGGTGAGTATACCCACCCGAA,1.94
14,AGAATGAGGTTATTAAAATCAGGGAATTGCGGTC,1.46
15,ATCTCTAGGTAACAAGTTCAGTGGAAGAGAGGAC,1.13
16,GGAACGAGGGCAAAGTTGAAAGCATCTGTCGACG,2.79
17,TCTTTTAGATCAAAGGTTAAGAAAGCCGAAGCCT,1.32
18,AGAGCGAGGGCACGCTGAGTTGATAGCAGAGTAG,1.28
19,ACTCGGAGGACAAAGGTCTGAGCTACGCCAGTGA,0.352
